Reference: PubChem BioAssay (Tox21)
Calls of active or inactive are those of the source. Calls follow the shape of the dose curve; as a rule, active = well fitted curve in the direction sought with a large enough effect in the repeat runs; inconclusive = weak or mixed curves; inactive = flat fitted curve, though single readings scatter.

Test: qHTS assay to test for compound auto fluorescence at 535 nm (green) in HepG2 cell free culture (AID 720686)
Conditions: Cell-free medium, green autofluorescence 485/535 nm; series mostly up to 91.3 µM; fluorescence, % of fluorescein control: at the top concentration
Excerpt: U.S. Tox21 Program National Center for Advancing Translational Sciences [NCATS] NIH Chemical Genomics Center [NCGC] U.S. Environmental Protection Agency [EPA] National Institutes of Environmental Health Sciences [NIEHS] National Toxicology Program [NTP] U.S. Food and Drug Administration [FDA] Tox21 Assay Overview: Compound auto fluorescence often interferes with screening of the compound library against various biological targets and signaling pathways. Some of these compounds may have fluorophoric properties. Such properties may interfere with the assay outputs resulting in false positives and/or negatives. To decrease such complications and ensure the compound activities are relevant in terms of biological response, the Tox21 10K compound library was screened for auto fluorescence. From the fluorophores used as reporter signals in our screening assays, the auto fluorescence equivalencies of compounds against three fluorophores have been evaluated: Triamterene, Fluorescein and Rose Bengal sodium for blue, green and red fluorescence, respectively. The fluorescence intensities were measured using Excitation/Emission wavelengths at 405/460nm, 485/535nm and 540/590nm for blue, green and red labels, respectively. This assay includes the green fluorescence data.
Tox21 Assay Protocol Summary: 5 uL of culture medium (MEM containing 10% FBS) per well was dispensed into black wall/clear bottom 1536-well plates using a Multidrop Combi Dispenser (ThermoFisher Scientific, Waltham, MA). After 23 nL compound or DMSO vehicle was transferred into assay plate by a pintool work station (Kalypsys, San Diego, CA), fluorescence intensities in the assay plates were measured by an Envision (PerkinElmer, Shelton, CT) plate reader using three labels for measuring blue, green and red fluorescence at […] 460, 535 and 590nm respectively.
% is scaled to controls: 0 for no effect and ±100 for the full control effect.

Structure (SMILES) | fluorescence, % of fluorescein control | Potency
O=C(O)c1ccc(-n2nc(-c3ccccc3O)nc2-c2ccccc2O)cc1 | -0.147% [at 46 µM] (inactive) | 
CN(C)c1ccc(/C=C/c2ccc([N+](=O)[O-])cc2)cc1 | -0.0291% [at 3.72 µM] (inactive) | 
CCCCCCCCO[C@@H]1O[C@H](CO)[C@@H](O)[C@H](O)[C@H]1O | 0.0649% (inactive) | 
CCCCCCCN | 0.0163% [at 95.7 µM] (inactive) | 
CO[C@@H]1[C@H](OC(=O)/C=C/C=C/C=C/C=C/C(=O)O)CC[C@]2(CO2)[C@H]1[C@@]1(C)O[C@@H]1CC=C(C)C |  | inactive
Nc1ncn([C@H]2C[C@H](O)[C@@H](CO)O2)c(=O)n1 | -0.0014% [at 46 µM] (inactive) | 
Nc1ccccc1S(=O)(=O)c1ccccc1 | 0.0309% (inactive) | 
C[N+]1(C)CCC(OC(=O)C(O)(c2ccccc2)C2CCCC2)C1 (stereo not given) |  | inactive
CC(C)C[C@H]1C(=O)N2CCC[C@H]2[C@]2(O)O[C@](NC(=O)[C@@H]3C=C4c5cccc6[nH]c(Br)c(c56)C[C@H]4N(C)C3)(C(C)C)C(=O)N12 |  | inactive
CC1=CC=C(C(C)C)CC1 | 0.0353% (inactive) | 
CC1=CC[C@H](C(C)C)C=C1 | 0.0276% (inactive) | 
COCC(C)OC(C)=O (stereo not given) | 0.0599% (inactive) | 
CCCCO |  | inactive
Cc1oc2c(NC(=O)c3c(Cl)cccc3Cl)cccc2c1C(C)(C)O | 0.087% (inactive) | 
CCOc1ccc(O)cc1 | -0.0744% (inactive) | 
CC[N+](C)(CC)CCOC(=O)C(O)(c1ccccc1)C1CCCCC1 (stereo not given) | 0.0414% [at 46 µM] (inactive) | 
CCCCCCCCCCCCN1CCCCCC1=O | 0.0219% (inactive) | 
CC(C)O.CC(C)O.CCOC(=O)/C=C(\C)O.CCOC(=O)/C=C(\C)O.[Ti] | 0.0564% (inactive) | 
Nc1cccc(S(=O)(=O)c2cccc(N)c2)c1 | 0.0337% (inactive) | 
C=CC1CC2C=CC1C2 (stereo not given) | -0.14% (inactive) | 

Structure (SMILES) | fluorescence, % of fluorescein control | Potency
NC(N)=NCCC[C@H](N)C(=O)O | 0.0756% [at 46 µM] (inactive) | 
COc1cc(Cl)ccc1Oc1ccc(Cl)cc1Cl | -0.0626% (inactive) | 
COc1ccc(C(=O)c2ccc(OC)cc2O)c(O)c1 | 0.0248% (inactive) | 
CC(=O)c1ccc2c(c1)N(CCCN(C)C)c1ccccc1S2 | -0.0543% [at 18.6 µM] (inactive) | 
CN(Cc1ccc(C(C)(C)C)cc1)Cc1cccc2ccccc12 |  | inactive
CNCCCN1c2ccccc2CCc2ccccc21 | -0.0226% [at 18.6 µM] (inactive) | 
COC(=O)C1=C(C)NC(COC(N)=O)=C(C(=O)OC(C)C)C1c1cccc(Cl)c1Cl (stereo not given) | -0.0329% [at 46 µM] (inactive) | 
CCCCOC(=O)CCCCCCCC(=O)OCCCC | 0.0154% (inactive) | 
O=C(O)c1nc(Cl)c(Cl)c(Cl)c1Cl | -0.06% (inactive) | 
O=S(c1cc(Cl)cc(Cl)c1O)c1cc(Cl)cc(Cl)c1O | -0.0727% [at 46 µM] (inactive) | 
C=CC(=O)OCCOCCOC(=O)C=C | 0.038% (inactive) | 
C=CCOC(=O)CCC1CCCCC1 | -0.0341% (inactive) | 
COc1ccnc(CS(=O)c2nc3ccc(OC(F)F)cc3[nH]2)c1OC (stereo not given) | -0.04% [at 46 µM] (inactive) | 
CC[N+]1(CC)CCC(=C(c2ccccc2)c2ccccc2)C1C (stereo not given) | 0.16% [at 46 µM] (inactive) | 
Nc1ccc(N)c2c1C(=O)c1ccccc1C2=O | -0.309% (inactive) | 
Cc1c(N)cccc1[N+](=O)[O-] | 1.3e-05% [at 95.7 µM] (inactive) | 
O=C1[C@H]2CCCC[C@H]2C(=O)N1CCCCN1CCN(c2nsc3ccccc23)CC1 | -0.0577% [at 46 µM] (inactive) | 
CCOC(=O)c1cccnc1 | 0.199% [at 46 µM] (inactive) | 
CCN(CC)CCOC(=O)C(c1ccccc1)C1CCCCC1 (stereo not given) | -0.0117% [at 46 µM] (inactive) | 
CCc1c(C(=O)NN2CCCCC2)nn(-c2ccc(Cl)cc2Cl)c1-c1ccc(Br)cc1 | -0.041% (inactive) | 
